This passage reports percent of control results from PubChem BioAssay AID737 (Emory University Molecular Libraries Screening Center, 2007).

Results with a measured potency or affinity are listed apart. The source made the active and inactive calls.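 How the source made its calls: active means fitted EC50 under 30 µM, or percent of control over 300% when no usable fit; inactive means the rest.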

The target of the test is Estrogen receptor (Homo sapiens) (UniProt P03372). The test is described as follows: potentiators of ERα–SRC-1 coactivator binding, dose response, biochemical, TR-FRET, ERα LBD (AID 737). The note with it: TR-FRET ER-alpha LBD / SRC-Cy5 coactivator recruitment; at 12.5 µM; hits give high values.
Chain of Estrogen receptor (Homo sapiens) (P03372 whole entry, looked up, the tested form may be a part): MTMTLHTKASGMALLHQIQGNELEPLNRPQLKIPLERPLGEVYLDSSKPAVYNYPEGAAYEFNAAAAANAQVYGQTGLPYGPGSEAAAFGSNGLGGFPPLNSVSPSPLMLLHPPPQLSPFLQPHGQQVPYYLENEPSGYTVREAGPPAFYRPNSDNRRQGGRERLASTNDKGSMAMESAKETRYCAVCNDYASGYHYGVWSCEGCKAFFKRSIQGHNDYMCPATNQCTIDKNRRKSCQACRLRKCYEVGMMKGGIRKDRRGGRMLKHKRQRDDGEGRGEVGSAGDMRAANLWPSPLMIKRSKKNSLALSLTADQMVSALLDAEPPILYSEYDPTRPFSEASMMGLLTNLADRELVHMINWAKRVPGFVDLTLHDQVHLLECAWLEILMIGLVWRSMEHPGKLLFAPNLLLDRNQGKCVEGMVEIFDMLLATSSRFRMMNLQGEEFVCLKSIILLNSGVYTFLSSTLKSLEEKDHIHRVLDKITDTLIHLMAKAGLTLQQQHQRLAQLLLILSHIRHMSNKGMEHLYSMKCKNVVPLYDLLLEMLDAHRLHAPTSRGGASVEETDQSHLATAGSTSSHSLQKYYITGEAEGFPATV
For the compound `O=C(Nc1ccc(-c2noc(-c3cccs3)n2)cc1)c1cccnc1`, the percent of control was 208% (inactive).

Consider `Cc1ccc(S(=O)(=O)c2nc(S(C)(=O)=O)sc2NCC2CCCO2)cc1` (stereo not drawn), for which the percent of control was 136% (inactive).

Turning to `CCOC(=O)Cn1c(-c2nonc2NC(=O)c2ccccc2F)nc2ccccc21`, the percent of control was 218% (inactive).

Turning to `Cc1ccc(C)n1-c1cccc(C(=O)O)c1`, the percent of control is 26.6% (inactive).

As for `CCOC(=O)c1sc(NC(=O)c2ccc3ncsc3c2)nc1C`, the percent of control is 349% (active).

Regarding `COc1ccc(-c2c(C#N)c(C)nc3c2C(=O)c2ccccc2-3)cc1`, the percent of control was 239% (inactive).

Regarding `CCOC(=O)N1c2ccccc2C=CC1OCC` (stereo not drawn), the percent of control is 152% (inactive).

In the case of `COc1ccc(OC)c(C(=O)CSc2nnc(-c3ccc(OC)c(OC)c3)o2)c1`, the percent of control is 662% (active).

For the compound `O=C(c1cc2ccccc2oc1=O)N(Cc1ccco1)Cc1cccs1`, the percent of control was 110% (inactive).

Take `O=C(Cc1ccc(Cl)cc1)Nc1ccc2oc(-c3ccncc3)nc2c1`: the percent of control is 207% (inactive).

Turning to `O=C(COC(=O)C(O)c1ccccc1)c1ccc2c(c1)OCCO2` (stereo not drawn), the percent of control is 108% (inactive).

`CCOC(=O)c1c(NC(=O)CSc2nnc(-c3ccccc3)o2)sc(C(C)=O)c1C`: the percent of control was 305% (active).

As for `Cc1ccc(NC(=O)CSc2nnc(Cn3c(=O)sc4ccccc43)n2C)cc1Cl`, the percent of control is 165% (inactive).
